Sampled rows, rich in hits. Any-hit rate of the full collection: about 3.8%.
Sfp inh: blocks B. subtilis Sfp PPTase activity. Biochemical Sfp PPTase activity, qHTS. AID 1490. Q9F4F7. 310,000 compounds, 3.5% hits. Potency, µM, for the others: largest response in the series, negative = inhibition, most hits filed as inhibitors;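 note: the enzyme is Sfp with the accession as filed and its product quenches rhodamine fluorescence; 0% = enzyme reaction without inhibitor and -100% = no enzyme wells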
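Compounds were incubated with enzyme (final 15 nM) for 15 min at room temperature before substrate addition started the reaction. Fluorescence at 525 nm excitation, 598 nm emission was recorded immediately and after 30 minutes.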
TrxR1 substrate: substrates of rat thioredoxin reductase 1 | Potency, µM (doses to about 114 µM), for the others: at the top dose activity change, negative = substrate turnover | 390,000 compounds, 0.01% hits | O89049 | purified TrxR1 substrate turnover, NADPH consumption readout | AID 588456; note: nearly all actives have a fitted effect of over 50% in size
Target sequence (O89049 whole entry, looked up): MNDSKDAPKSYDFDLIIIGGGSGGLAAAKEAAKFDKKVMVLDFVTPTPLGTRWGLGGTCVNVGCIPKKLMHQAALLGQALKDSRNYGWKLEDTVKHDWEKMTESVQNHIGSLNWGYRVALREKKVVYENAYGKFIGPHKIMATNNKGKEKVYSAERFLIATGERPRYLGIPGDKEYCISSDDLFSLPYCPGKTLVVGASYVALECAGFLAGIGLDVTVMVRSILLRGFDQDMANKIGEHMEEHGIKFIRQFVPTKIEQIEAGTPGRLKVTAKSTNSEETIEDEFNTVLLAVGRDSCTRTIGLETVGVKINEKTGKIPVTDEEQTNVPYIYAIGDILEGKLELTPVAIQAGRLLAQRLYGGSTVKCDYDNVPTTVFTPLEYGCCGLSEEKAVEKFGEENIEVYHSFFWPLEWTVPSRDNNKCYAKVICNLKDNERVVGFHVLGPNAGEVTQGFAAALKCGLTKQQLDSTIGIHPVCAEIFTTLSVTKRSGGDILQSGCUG
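Rat TrxR1, dispensed at 90 nM, was prereduced with 400 uM NADPH (final) for 5 min at ~22 deg C, then incubated with compound 15 min before 400 uM selenite. A first-read NADPH fluorescence drop versus no-compound background flagged substrates.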
rTrxR1 inhibitor: inhibitors of rat thioredoxin reductase 1; O89049; recombinant rTrxR1, NADPH fluorescence consumption, selenite substrate; Potency, µM (highest dose often 114 µM), for inactives: at the top dose activity change, negative = inhibition, usual class: inhibitors; 390,000 compounds, 1% hits; AID 588453; note: nearly all actives have a fitted effect of over 65% in size
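Rat TrxR1 (90 nM in the dispensed reagent) was pre-reduced with 400 uM NADPH for 5 min at room temperature, then incubated with compound for 15 min. After 400 uM selenite was added, NADPH fluorescence (Ex 340/Em 450 nm) was followed for 8 min.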
VDR inh: vitamin D3 receptor (human) inhibition. VDR-SRC2-3 peptide fluorescence polarization, 2 h. Potency, µM, without a hit: max response, negative = inhibition, most hits filed as inhibitors. 400,000 compounds, 0.93% hits
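VDR–SRC2-3 interaction, FP format. Cmpds 23 nl via pintool, brief spin, 2 h ambient incubation.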
GCN5L2 inh: GCN5L2 (KAT2A) acetyltransferase inhibition. GCN5L2 HAT assay, ThioGlo1 CoA-SH fluorescence. Potency, µM (highest dose often 58.9 µM), for the others: top-dose activity change, negative = inhibition, most hits filed as inhibitors. 390,000 compounds, 0.21% hits. AID 504327
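Enzyme at 20nM final was mixed with library compounds for 15 min at room temperature. Peptide H3(1-25) at 75uM, acetyl-CoA at 70uM and ThioGlo1 at 50uM were then added. Plates were read immediately and after 20 min (Ex340nm/Em540nm).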
GLS inhibitor: blocks human kidney-isoform glutaminase activity | O94925 | 410,000 compounds, 0.21% hits | AID 624170 | Potency, µM (series often up to 45.5 µM), for inactives: at the top dose activity change, negative = inhibition, actives largely listed as inhibitors | GLS enzymatic activity, qHTS titration
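Human kidney-isoform GLS in 45 mM KH2PO4 pH 8.2, 0.02% Tween-20, with compound, started with 1mM L-Glutamine (added stock). Glutamate oxidase/HRP/Amplex red coupled fluorescence read at start and after 30 min at RT.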
Numbers without * were called inactive; ? = inconclusive; · = not tested or not shown; ! = a repeat was not active; [ ] = remark or other dose. Calls come from the whole dose curve; as a rule, active = well fitted curve in the direction sought with a large enough effect; inconclusive = small, poorly fitted or top-dose-only effect, or another doubt; inactive = no such curve, though single readings can be large; an effect the other way counts as inactive or inconclusive. Unless noted, % is set by controls: 0 for no effect and ±100 for the full control effect; potency is the fitted concentration of half-maximal effect.

SMILES | Sfp inh | TrxR1 substrate | rTrxR1 inhibitor | VDR inh | GCN5L2 inh | GLS inhibitor
Cc1cc(C)c2c(=O)n(CC(=O)N3CCC(N4CCCCC4)CC3)sc2n1 | 8.91µM* | -0.1%[57.1 µM] | -0.3%[57.1 µM] | 20µM* | 31.6µM* | 0.7%
Oc1ccc(/C=N/NC(=S)Nc2cccnc2)c(O)c1 | -1.9% | -15.8% | -29.9% | -2.5% | -2.6% | 20.2%
O=C(O)/C=C/c1cccc(OCc2ccccc2)c1 | 9.9% | 1.8%[57.1 µM] | -0.2%[57.1 µM] | 0.9% | -5.7% | -7.3%
NS(=O)(=O)c1cccc(NC(=S)NCc2ccc3c(c2)OCO3)c1 | -20.4% | 9.0% | 21.8%[57.1 µM] | -8.2% | 2.8% | 0.0%
O=C(O)c1cc2nccc(-c3ccco3)n2n1 | 10.1% | 28.2% | ? | -10.1% | -17.4% | 11.2µM*
Cc1cc(C)c(NC(=O)CSc2ccc(-c3cccnc3)nn2)c(C)c1 | 56.2µM* | -8.8% | 2.5% | 2.1% | 0.2% | 0.9%
O=C(NCSc1ccccc1)c1ccccc1 | · | 0.9% | 34.3% | -7.4% | -0.6% | -5.0%
Cc1ccccc1C(=O)Nc1sc(C)c(C)c1C(=O)c1ccccc1 | 31.6µM* | -5.2% | -14.0% | ? | -10.4% | -4.5%
Cc1cccc(OC2(c3ccccc3)OC(=O)c3ccccc32)c1C (stereo not drawn) | 5.1% | 3.8% | 11.2% | -3.1% | 26.6% | -12.9%
O=C(O)/C=C/c1ccc(O)c(O)c1 | 56.2µM*! | 8.8%[57.1 µM] | ? | 8.0% | 0.6% | ?
Cc1ccc(C)c(OCCn2c(C3CC(=O)N(Cc4ccc(F)cc4)C3)nc3ccccc32)c1 (stereo not drawn) | · | -2.9% | 10.7% | -0.1% | -1.3% | -10.4%
N#CC1=C(N)C(C#N)(C#N)C2(CCC3(CC2)OCCO3)C2CC3(CC=C12)OCCO3 (stereo not drawn) | 2.7% | 5.6% | 89.1µM* | 17.7% | -4.4% | 12.6%
O=[N+]([O-])c1ccc2nc(SCc3cn4cc(Cl)ccc4n3)[nH]c2c1 | ? | 1.3%[57.1 µM] | 2.8%[57.1 µM] | -22.1% | 32.1% | 4.9%
CCOc1ccccc1C(c1c(O)nc(SC)[nH]c1=O)c1c(O)nc(SC)[nH]c1=O | · | 0.7% | ? | -8.5% | · | 26.5%
CNC(=O)c1cc(Nc2nnc(-c3ccc(O)cc3)c3ccccc23)ccc1OC | 10.9% | 0.5% | 3.6% | -15.5% | 0.7% | 11.2µM*
COc1ccc(CNc2nc(-c3ccc(C(=O)N(C)C)cc3)nc3ccccc23)c(OC)c1 | ? | · | · | -10.9% | -25.5% | ·
O=C1/C(=C/c2ccco2)SC(=S)N1c1cccnc1 | 31.6µM* | -2.6% | ? | -18.1% | 28.2µM* | 11.1%
CC(=O)N1CCc2cc(Br)cc(S(=O)(=O)N3CCC(C(=O)O)CC3)c21 | 19.7% | 9.3% | 27.7% | -9.6% | -2.7% | -0.9%
O=C(COC(=O)c1cccc(Cl)c1Cl)NC1CCCC1 | 8.0% | 9.5%[57.1 µM] | 10.8%[57.1 µM] | -6.7% | -1.9% | 6.0%
Cn1cccc1C(=O)OCc1cc(Cl)cc2c1OCOC2 | 70.8µM* | -7.6% | -1.4% | 4.9% | -0.3% | 0.4%
O=C(Nc1ccc(C(=O)N2CCCC2)cc1)c1cccc(C(F)(F)F)c1 | · | -10.0% | -16.4% | 16.4% | · | 19.6%
COc1ccc(OC)c(C2C(C(=O)c3ccc(C)o3)=C(O)C(=O)N2CCN2CCOCC2)c1 (stereo not drawn) | 1.2% | -2.2% | ? | 0.1% | -16.8% | 9.0%
Cc1cc(-c2csc(N)n2)c(C)n1C | 20µM* | -3.1% | ? | 8.0% | -16.0% | 4.4%
COc1ccc(C(C#N)N2CCCCC2)cc1OC (stereo not drawn) | 13.8% | 11.0% | 6.1% | 7.5% | -0.2% | -3.9%
CSCCC(NC(=O)c1ccoc1C)C(=O)O (stereo not drawn) | 6.1% | 9.0% | 8.4% | -9.4% | -0.5% | 7.0%
CC(C(=O)Nc1ccc(N2CCOCC2)cc1)N1C(=O)c2ccccc2C1=O (stereo not drawn) | -7.9% | -5.7% | 10.2% | 14.4% | 1.3% | 12.1%
O=C(N/N=C/c1cc([N+](=O)[O-])ccc1O)C(O)(c1ccccc1)c1ccccc1 | -4.4% | -16.5% | -7.3% | -6.8% | ? | 17.2%
CCNc1cc2c(cc1O)CCC1C2CCC2(C)C(O)CCC12 (stereo not drawn) | · | 10.3%[11.4 µM] | 11.2%[11.4 µM] | 79.4µM* | · | ?
